Reference: PubChem BioAssay AID687001 (Broad Institute, 2013)
Measured potencies and affinities stand elsewhere. Calls of active or inactive are those of the source.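 How the source made its calls: active means signal-lowering compounds whose fitted half-maximal concentration is at or below twice the top tested dose in every run; inconclusive means runs disagree, flat 30 to 70% inhibition, or poor curve fit; inactive means the rest.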

Target: Protein S100-A4 (Homo sapiens) (UniProt P26447)
Experiment: human S100A4 peptide interaction inhibition curves – biochemical, fluorescence polarization, cherry-picked hits, dose response (AID 687001)
Conditions: FP, S100A4/TAMRA-myosin IIA peptide binding; series mostly up to 11 µM

Chain of Protein S100-A4 (Homo sapiens) (P26447 whole entry, looked up): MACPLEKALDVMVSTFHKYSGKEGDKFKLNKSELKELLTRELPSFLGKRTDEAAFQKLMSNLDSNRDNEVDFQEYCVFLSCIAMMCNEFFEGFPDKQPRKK

outcome, inactive:
O=C(CSc1nnc(NC(=O)C2CC2)s1)NCc1ccccc1Cl
O=C(c1ccccc1)N1CC2(C1)[C@H](c1ccccc1)[C@@H](CO)N2Cc1ccccn1
CCS(=O)(=O)c1nc(S(=O)(=O)c2ccc(C)cc2)c(NCCCN2CCCC2=O)s1
CSCCC(NC(=O)c1ccccc1Cl)C(=O)NCC(c1cccs1)N(C)C (stereo not drawn)
CN1c2ccc(C3=CCCCC3)cc2[C@@H]2[C@@H](CCN2C(=O)C2CC2)[C@H]1CO
Cc1ccc(C(=O)N/C(=C/c2ccc(C(C)C)cc2)C(=O)NCCCN2CCOCC2)cc1
C[C@@H]1CN([C@H](C)CO)C(=O)c2cc(C#Cc3ccccc3)cnc2O[C@@H]1CN(C)C(=O)c1ccccc1F
CCCCCC(=O)Nc1cc(S(=O)(=O)N2CCOCC2)ccc1N1CCCCC1
Cc1ccc(S(=O)(=O)NCC[C@@H]2CC[C@@H](NC(=O)C3CCOCC3)[C@H](CO)O2)cc1
COCC(=O)Nc1ccc2c(c1)[C@@H]1C[C@@H](CC(=O)N3CCOCC3)O[C@@H](CO)[C@@H]1O2
C[C@@H]1CCCCO[C@H](CN(C)C(=O)NC2CCCCC2)[C@@H](C)CN([C@@H](C)CO)C(=O)c2cc(NC(=O)Nc3ccc(C(F)(F)F)cc3)ccc2O1
CC(=O)N(C)C[C@@H]1Oc2cc(C#CCC(C)C)ccc2S(=O)(=O)N([C@H](C)CO)C[C@@H]1C
Cc1nn(-c2ccccc2)c(N)c1N=O
CO[C@H]1CN(C)C(=O)c2cc(NC(=O)C3CC3)ccc2OC[C@H](C)N(C(=O)CN(C)C)C[C@H]1C
Cc1ccccc1CNS(=O)(=O)c1c(C(=O)N2CCCC2)c(C)n(C)c1C
CC(OCCN(C)C)C(=O)C12CC3CC(CC(C3)C1)C2 (stereo not drawn)
O=C(CCc1ccccc1)Nc1sc2c(c1C(=O)O)CCCC2
COc1cccc(-c2ccc([C@@H]3[C@H](CO)N4CCCCN(C(=O)c5ccc(F)cc5)C[C@@H]34)cc2)c1
COc1cccc(NC(=O)N(C)C[C@@H]2OCc3ccccc3-c3c(n(C)c4ccccc34)C(=O)N([C@@H](C)CO)C[C@@H]2C)c1
COc1ccc(CN2CCC(C(=O)Nc3ccc(Oc4cccnc4)cc3)CC2)c(C)c1C
COc1ccc(C(=O)N(C)C2(C)CCS(=O)(=O)C2)cc1OC (stereo not drawn)
CN(CC1CCCN(CCc2ccc(Cl)cc2)C1)C(=O)CC(F)(F)F (stereo not drawn)
Oc1ccc(-c2cc(-c3ccc(O)cc3)nc(-c3ccccc3)n2)cc1
CCn1c(=S)sc2c(=O)n(CC(=O)Nc3ccc(C(C)=O)cc3)c(C)nc21
COc1cccc(S(=O)(=O)N2CC[C@@H]3[C@@H](CO)Nc4ccc(C#Cc5ccccc5)cc4[C@@H]32)c1
COc1ccccc1Nc1cc(C)nc(Nc2ccccc2OC)n1
CCn1nc(C(=O)Nc2cc(Cl)ccc2-n2cncn2)c2ccccc2c1=O
C[C@H]1CCCCO[C@H](CN(C)Cc2ccc(C(F)(F)F)cc2)[C@@H](C)CN([C@@H](C)CO)C(=O)c2cc(NC(=O)Nc3ccc4c(c3)OCO4)ccc2O1
O=C(COC(=O)C1CC1)NCCc1ccccc1
CO[C@H]1CN(C)C(=O)c2ccc(NC(=O)c3ccccc3F)cc2OC[C@H](C)NC[C@@H]1C
O=C(Nc1nnc(S(=O)(=O)N2CCN(c3ccc(F)cc3)CC2)s1)c1ccccc1
CCOC(=O)[C@]12CCCC=C1N(Cc1cccc3ccccc13)C(=O)[C@H](CC(=O)NCCCN1CCCC1=O)C2
O=C(Cc1ccc(Br)cc1)N/N=C/c1cccnc1
CCOC(=O)[C@@H]1[C@H]2COc3cc(OC)ccc3[C@@H]2N2C(=O)N(c3cccc(C)c3)C(=O)[C@]12C
CCOc1cc(/C=C2\CCCc3c2nc2ccccc2c3C(=O)O)ccc1OC
O=C1CN(Cc2ccc(F)cc2)C[C@@H]2[C@@H](c3ccc(-c4ccccc4F)cc3)[C@H](CO)N12
O=C(C[C@@H]1CC[C@@H]2[C@H](COC[C@@H](O)CN2C(=O)c2ccc3c(c2)OCO3)O1)NCCN1CCCC1
CCC(=O)N1CCC(C)(C(=O)NCc2ccc(F)cc2)C1 (stereo not drawn)
